Values without a mark were called inactive.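 The calls were made as follows: active = peak inhibition of the KCNQ2 potassium channel above 30% at some tested dose, plus a fitted dose response curve; inactive = no inhibition at any dose, or no curve.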
Each molecule was assayed against Potassium voltage-gated channel subfamily KQT member 2 (Rattus norvegicus) (UniProt O88943) (assay: blockade of KCNQ2 thallium flux – cell-based, FluxOR thallium flux, CRC set 2, selectivity assay for KCNK9 inhibitor project, SAR follow-up (AID 588800)). Conditions: KCNQ2-expressing cells; series mostly up to 30 µM; thallium flux ratio, lower = inhibition: at the top concentration.
Sequence of Potassium voltage-gated channel subfamily KQT member 2 (Rattus norvegicus) (O88943 whole entry, looked up): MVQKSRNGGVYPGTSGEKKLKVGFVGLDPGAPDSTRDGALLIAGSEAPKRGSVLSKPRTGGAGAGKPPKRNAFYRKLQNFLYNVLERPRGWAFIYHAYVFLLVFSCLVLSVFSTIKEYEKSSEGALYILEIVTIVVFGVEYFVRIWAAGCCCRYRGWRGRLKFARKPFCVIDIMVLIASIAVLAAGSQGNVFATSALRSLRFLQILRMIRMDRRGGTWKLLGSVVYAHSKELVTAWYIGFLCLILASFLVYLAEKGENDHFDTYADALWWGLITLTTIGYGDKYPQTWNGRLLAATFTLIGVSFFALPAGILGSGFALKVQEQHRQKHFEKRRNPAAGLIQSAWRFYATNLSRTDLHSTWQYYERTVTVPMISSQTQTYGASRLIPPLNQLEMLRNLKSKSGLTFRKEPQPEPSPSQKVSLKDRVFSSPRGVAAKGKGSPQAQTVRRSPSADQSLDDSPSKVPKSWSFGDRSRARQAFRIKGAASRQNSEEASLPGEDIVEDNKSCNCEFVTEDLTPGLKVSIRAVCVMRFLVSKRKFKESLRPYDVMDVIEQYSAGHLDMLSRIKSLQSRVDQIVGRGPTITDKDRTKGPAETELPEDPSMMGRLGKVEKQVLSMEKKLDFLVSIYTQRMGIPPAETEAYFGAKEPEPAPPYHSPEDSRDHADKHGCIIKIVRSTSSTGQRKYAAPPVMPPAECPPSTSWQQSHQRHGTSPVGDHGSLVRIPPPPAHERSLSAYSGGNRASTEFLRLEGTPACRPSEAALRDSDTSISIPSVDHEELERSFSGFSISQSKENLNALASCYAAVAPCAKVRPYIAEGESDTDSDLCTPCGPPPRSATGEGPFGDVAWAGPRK

Compound | thallium flux ratio, lower = inhibition
Cc1cccc(C(=O)Nc2cccc(NC(=O)c3ccco3)c2)c1 | 0.192
Cc1cccc(-c2n[nH]c(=S)n2C(C)C2CC3CCC2C3)c1 (stereo not given) | 0.2
CC(c1ccccc1)n1c(-c2ccco2)n[nH]c1=S (stereo not given) | 0.187
O=C(Nc1cccc(NC(=O)c2ccccc2)c1)c1ccccc1 | 0.154
CC(c1ccco1)n1c(-c2ccoc2)n[nH]c1=S (stereo not given) | 0.157
CCOc1ccccc1NC(=O)c1cccc(NC(=O)C(C)(C)C)c1 | 0.181
CCOc1ccccc1C(=O)Nc1cccc(NC(=O)c2cccc(C)c2)c1 | 0.16
CCOc1ccccc1C(=O)Nc1cccc(NC(=O)c2ccccc2OC)c1 | 0.172
O=C(Nc1cccc(NC(=O)c2ccccc2Cl)c1)c1ccccc1 | 0.169
Cc1cccc(C(=O)Nc2cccc(NC(=O)c3ccc(N(C)C)cc3)c2)c1 | 0.206
Cc1cccc(C(=O)Nc2ccccc2NC(=O)c2ccccc2)c1 | 0.143
COc1ccccc1C(=O)Nc1cccc(NC(=O)c2ccccc2OC)c1 | 0.346
Cc1cccc(C(=O)Nc2cccc(NC(=O)c3cccs3)c2)c1 | 0.169
O=C(Nc1cccc(NC(=O)c2ccsc2)c1)c1ccccc1 | 0.203
CCOc1ccccc1NC(=O)c1cccc(NC(=O)C2CC2)c1 | 0.189
COc1ccccc1NC(=O)c1cccc(NC(=O)C2CCCCC2)c1 | 0.174
CCOc1ccccc1NC(=O)c1cccc(NC(=O)C2CCCC2)c1 | 0.186
COc1cccc(C(=O)Nc2cccc(NC(=O)c3ccccc3)c2)c1 | 0.179

Compound | thallium flux ratio, lower = inhibition
CCOc1ccccc1NC(=O)c1cccc(NC(=O)c2ccccc2Cl)c1 | 0.15
Cc1cccc(C(=O)Nc2cccc(NC(=O)c3ccc(Cl)cc3)c2)c1 | 0.192
COc1ccccc1C(=O)Nc1cccc(NC(=O)c2ccccc2C(C)C)c1 | 0.177
Cc1cccc(C(=O)Nc2cccc(NC(=O)c3cccc(C(F)(F)F)c3)c2)c1 | 0.155
O=C(Nc1cccc(NC(=O)c2ccccc2C(F)(F)F)c1)c1ccccc1 | 0.218
COc1ccc(C(=O)Nc2cccc(NC(=O)c3ccccc3)c2)cc1 | 0.15
Cc1cccc(C(=O)Nc2cccc(NC(=O)c3ccccc3C(F)(F)F)c2)c1 | 0.154
Cc1cccc(C(=O)Nc2cccc(NC(=O)c3ccccc3OCC(C)C)c2)c1 | 0.148
CC(C1CC2CCC1C2)n1c(-c2ccco2)n[nH]c1=S (stereo not given) | 0.2
Cc1ccccc1-c1n[nH]c(=S)n1C(C)C1CC2CCC1C2 (stereo not given) | 0.186
Cc1ccccc1C(=O)Nc1cccc(NC(=O)c2ccccc2)c1 | 0.195
O=C(Nc1cccc(NC(=O)c2ccc(Cl)cc2)c1)c1ccccc1 | 0.153
Cc1ccc(C(=O)Nc2cccc(NC(=O)c3ccccc3)c2)cc1 | 0.142
O=C(Nc1cccc(NC(=O)c2ccncc2)c1)c1ccccc1 | 0.191
COc1cccc(-c2n[nH]c(=S)n2C(C)C2CC3CCC2C3)c1 (stereo not given) | 0.176
O=C(Nc1cccc(NC(=O)C2CCCCC2)c1)c1ccccc1 | 0.214
Cc1cccc(C(=O)Nc2cccc(NC(=O)c3ccccc3C)c2)c1 | 0.203

Reference: PubChem BioAssay AID588800 (Johns Hopkins Ion Channel Center, 2011)
